This is a sample that favours compounds with a hit; in the whole collection about 7.4% have one here.
ELG1 genotoxic: inducers of genotoxicity in HEK293T ELG1-luciferase cells; AID 504466; HEK293T ELG1-luciferase reporter, luminescence, 16 h; 1.3% of 330,000 active; Potency, µM (top dose mostly 46 µM), for inactives: top-dose activity change, positive = activation, hits mostly activators; note: % of control where 0% means no effect; nearly all actives have a fitted effect of over 60% in size
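Genotoxicity was scored as increased ELG1-luciferase reporter signal, measured by ONE-Glo luminescence (30 min, room temperature). Compound or vehicle exposure of the HEK293T reporter cells lasted 16 hr at 37°C.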
Rab9 prom act: Rab9 promoter activation; Huh7 Rab9 promoter-luciferase reporter, luminescence, 24 h; Potency, µM (series often up to 9.22 µM), for the others: at the top dose activation, negative = inhibition, actives largely listed as activators; 2.8% of 320,000 active; AID 485297; note: % of control where 0% means no effect; nearly all actives have a fitted effect of over 60% in size
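Cells were plated at 1500 per well in reduced-serum medium with 10% FBS and left 2 h. Compound in DMSO was then added for 24 h at 37 °C. Reporter signal was read by luminescence after 10 min with luciferase detection reagent.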
NPC1 prom act: activators of NPC1 promoter; Huh7 NPC1 promoter luciferase reporter, 24 h; Potency, µM (highest dose often 9.22 µM), inactives show top-dose activation, usual class: activators; 2.4% of 320,000 active; note: % of control where 0% means no effect; nearly all actives have a fitted effect of over 60% in size
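Cells: Huh7 expressing luciferase under the NPC1 promoter, 1500/well. Seeded 2 h, compound added, incubated 24 h at 37 °C. Luciferase reagent, 10 min ambient, then luminescence.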
FLuc counter: counter-screen for miR-21 project: firefly luciferase inhibitors or activators; purified FLuc, Km substrates, luminescence inhibition; Potency, µM (highest dose often 57.5 µM), for inactives: at the highest dose activity change, negative = inhibition, hits mostly inhibitors; 6.9% of 360,000 active; AID 588342;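 note: plate controls were vehicle for no effect and reference inhibitor for full effect; nearly all actives have a fitted effect of over 55% in size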
Target sequence (P08659 whole entry, looked up): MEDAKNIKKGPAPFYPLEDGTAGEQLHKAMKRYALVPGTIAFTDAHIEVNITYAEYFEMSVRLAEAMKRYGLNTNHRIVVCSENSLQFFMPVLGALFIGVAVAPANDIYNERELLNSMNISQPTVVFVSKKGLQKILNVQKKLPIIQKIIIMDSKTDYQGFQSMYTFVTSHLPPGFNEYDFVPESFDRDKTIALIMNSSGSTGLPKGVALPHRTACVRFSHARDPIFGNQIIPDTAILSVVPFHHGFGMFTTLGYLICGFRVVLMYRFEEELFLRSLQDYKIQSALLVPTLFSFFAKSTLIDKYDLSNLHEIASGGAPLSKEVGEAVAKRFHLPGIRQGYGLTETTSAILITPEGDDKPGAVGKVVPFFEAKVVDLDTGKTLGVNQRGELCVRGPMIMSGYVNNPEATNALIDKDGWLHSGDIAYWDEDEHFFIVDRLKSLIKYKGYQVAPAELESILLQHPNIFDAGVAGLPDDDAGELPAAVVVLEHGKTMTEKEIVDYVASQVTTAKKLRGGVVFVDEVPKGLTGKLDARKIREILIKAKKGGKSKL
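Purified P. pyralis luciferase (10nM final) with 10uM D-luciferin and 10uM ATP (Km levels) in 50mM Tris acetate pH 7.5, 10mM Mg acetate, 0.01% Tween-20, 0.05% BSA; qHTS 6-point titration, ~60 µM downward; luminescence read.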
SMN2 splice up: enhancers of SMN2 splice variant expression; Potency, µM (doses to about 46.1 µM), without a hit: top-dose activity change, positive = activation, most hits filed as activators; 2.8% of 210,000 active; HEK293 SMN2-luciferase splicing reporter, luminescence, 30-36 h; note: % of control where 0% means no effect; nearly all actives have a fitted effect of over 55% in size
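HEK293 cells carry an SMN2 […]–luciferase reporter in which exon 7 inclusion puts luciferase in frame. Cells were plated 10-12 h before compound addition, then incubated 30-36 h at 37C. ONE-Glo luminescence was read; sodium butyrate at 4.5 mM final served as control.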
KinaseGlo FLuc: Kinase-Glo luciferase inhibition (counter-screen). Potency, µM (titrated, usually from 38.3 µM), inactives show at the top dose activity change, negative = inhibition, usual class: inhibitors. Q27757. Kinase-Glo luciferase, ATP luminescence, 8 min. AID 1379. 0.28% of 200,000 active; note: % is set by controls: 0 for no effect and ±100 for the full control effect; nearly all actives have a fitted effect of over 60% in size
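Kinase-Glo luciferase light output from ATP and luciferin was measured with 10 uM ATP, within the enzyme's linear range. Buffer: 50 mM imidazole pH 7.2, 50 mM KCl, 7 mM MgCl2, 0.01% Tween 20, 0.05% BSA; luminescence read after 8 min at ambient temperature.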
Active calls of the source: *; ? = inconclusive; . = no result given; [ ] = dose if it differs, or a comment. Calls come from the whole dose curve; as a rule, active = well fitted curve in the direction sought with a large enough effect; inconclusive = small, poorly fitted or top-dose-only effect, or another doubt; inactive = no such curve, though single readings can be large; an effect the other way counts as inactive or inconclusive. Potency is the fitted concentration of half-maximal effect.

SMILES | ELG1 genotoxic | Rab9 prom act | NPC1 prom act | FLuc counter | SMN2 splice up | KinaseGlo FLuc
O=C(O)Cc1ccc(NC(=O)COc2ccc3ccccc3c2)cc1 | 9% | 6% | -4% | 19µM* | . | .
Cc1ccc(NC(=O)Nc2nnc(SCC(=O)N3CCC(C)CC3)s2)cc1 | . | . | . | 19µM* | . | .
COc1ccc(OC)c(NC(=O)c2ccc(OC3CSC3)cc2)c1 | 23% | 0% | -2% | 11µM* | -12% | -5%
O=C(NCCc1ccc(O)cc1)c1ccc(Cl)cc1 | ? | ? | ? | 12µM* | 32µM* | 1%
O=C(Nc1ccc(Cl)c(Cl)c1)Nc1nccs1 | -1% | 14% | -18% | 13µM* | . | .
Cc1ccc(-c2nc3ccccc3[nH]2)s1 | ? | 0.63µM* | 1.6µM* | 3µM* | 7.1µM* | 13µM*
CC(=O)N1CCN(C(=O)c2cccc(S(=O)(=O)N3c4ccccc4CC3C)c2)CC1 (stereo not given) | -1% | . | . | . | . | .
c1cncc(CNc2cccc(-c3nc4ccccc4[nH]3)c2)c1 | ? | 2.5µM* | 2.8µM* | 7.6µM* | 0.89µM* | -21%
CCSc1nnc(NC(=O)c2ccc(Br)s2)s1 | ? | ? | ? | 15µM* | ? | 7%
CCCNc1nc(N)nc(-c2cc(Cl)ccc2OC)n1 | -1% | -4% | 2% | 11% | 6% | -4%
CCCCCCC(=O)c1c(C)[nH]c(C(=O)OCC)c1C | 14µM* | 27% | 26% | ? | ? | -1%
CCN(CC)CCCNC(=O)CSc1nc(C)cc(C)n1 | 2% | -1% | -4% | -1% | -9% | 0%
O=c1[nH]c2ccccc2nc1NCc1ccccc1 | 14% | 18% | 16% | ? | . | .
Cc1cccn2cc(-c3cc4ccccc4oc3=O)nc12 | 0.82µM* | 0.14µM* | 0.11µM* | 0.19µM* | . | ?
Cc1ccc2oc(-c3ccccc3)c(C(=O)O)c(=O)c2c1 | ? | ? | 3.5µM* | 21µM* | ? | -3%
COc1ccc(/C=N/Nc2nccnc2Cl)cc1 | 1.5µM* | 0.45µM* | 1.3µM* | 2.7µM* | 14µM* | 7.1µM*
CC1=NN(c2ccc(C(=O)O)cc2)C(=O)/C1=C\c1ccc(OC(=O)c2cccs2)cc1 | -1% | 1% | -6% | 24µM* | 8% | 0%
O=C(CC(Nc1ccccc1Cl)C(=O)O)c1ccccc1 (stereo not given) | 2.9µM* | 26% | -2% | 4.8µM* | -53% | -2%
CCOc1ccc(C(=O)NCCn2cc(SCC(=O)Nc3ccc4c(c3)OCCO4)c3ccccc32)cc1 | . | . | . | ? | -2% | .
O=C1CCC(=O)N1c1cccc(-c2nc3ccccc3o2)c1 | 3% | 3% | 4% | ? | -1% | -4%
Cc1cccc(NC(=S)NNC(=O)c2csc3c2CCC(C)C3)c1 (stereo not given) | 25% | ? | 16% | 12µM* | 19% | -3%
FC(F)(F)c1cccc(N2CCN(c3ncnc4c3nc3n4CCCC3)CC2)c1 | . | . | . | 7% | . | .
OC[C@@H]1CCC[C@H](n2cnc3c(=S)nc[nH]c32)O1 | . | . | . | . | -2%[9.22 µM] | -2%[7.66 µM]
COc1ccccc1-c1nnc(NC(C)=O)s1 | ? | ? | ? | 6.7µM* | 25µM* | -7%
CC(C)(CCc1nc2ccccc2[nH]1)C(=O)O | . | . | . | . | -12%[9.22 µM] | -3%[7.66 µM]
SMILES | ELG1 genotoxic | Rab9 prom act | NPC1 prom act | FLuc counter | SMN2 splice up | KinaseGlo FLuc
O=C(O)/C=C\C(=O)Nc1ccc(N2CCN(c3ccc(Cl)cc3)CC2)cc1 | -1% | -14% | -7% | 15µM* | . | -3%
Nc1cc(S(=O)(=O)O)cc2ccc(S(=O)(=O)O)cc12 | . | . | . | . | 1%[9.22 µM] | -1%[7.66 µM]
CC#CCCCC(=O)Nc1ccccc1C(=O)O | ? | ? | ? | 19µM* | ? | -5%
COCC(=O)n1nc(-c2ccccc2)nc1NCc1ccc(N(C)C)cc1 | ? | ? | ? | 17µM* | ? | 1%
CCCCNC(=O)c1nnn(-c2ccccc2)c1N | ? | ? | ? | ? | 13µM* | 0%
COc1cc(/C=C(\C#N)c2nc3ccccc3[nH]2)ccc1OCc1ccc(F)cc1 | . | . | . | 5% | 14% | .
CCSc1ncc(/C=N/Nc2ccc([N+](=O)[O-])cc2)n1C | ? | 0.71µM* | 0.79µM* | ? | ? | -1%
C=CCNS(=O)(=O)c1ccc(OCC(=O)OC)cc1 | -3% | 6% | 1% | -1% | 24% | 1%
O=C(Nc1ccc(F)cc1Cl)c1ccc2c(=O)n3c(nc2c1)CCC3 | 17% | 3.5µM* | 3.2µM* | -37% | . | .
COc1cc(OC)cc(C(=O)Nc2cc(-c3cn4cccnc4n3)ccc2C)c1 | 6% | -7% | 1% | ? | 6% | 2%
N/C(=N\OC(=O)COc1ccc(Cl)cc1Cl)c1cccnc1 | ? | 4% | 25% | 6µM* | ? | -1%
CCN(CC)S(=O)(=O)c1ccc(N2CCOCC2)c(NS(=O)(=O)c2ccc(C)c(C)c2)c1 | 0% | -8% | -5% | 8% | 6% | 6%
O=C(N/N=C/c1nn(-c2ccccc2)cc1-c1ccccc1)c1ccncc1 | -1% | -2% | 2% | 9.5µM* | ? | -2%
CCN(CC(=O)Nc1c(F)cccc1F)C(=O)c1cn2ccccc2n1 | 4% | 1% | -4% | 5% | . | .
O=C(Nc1ccccc1)C1=C[C@H](c2ccc3c(c2)OCO3)C[C@H](OCCCCO)O1 | 17% | 30% | 11% | 15µM* | . | .
O=Cc1cccn1-c1ccccc1 | 1% | -2% | -3% | -2% | . | .
Cc1ccc(S(=O)(=O)Nc2cnn(-c3ccccc3)c(=O)c2Cl)cc1 | -1% | -9% | -8% | 0% | . | -2%
CCN(CC)c1ccc(N=C2C(=O)Nc3ccccc32)cc1 | -9% | 6% | 1% | 6.7µM* | . | .
COc1ccc(S(=O)(=O)N2CCOC23CCN(S(=O)(=O)c2cc(C)ccc2OC)CC3)cc1 | 11% | 3% | -5% | 7% | . | .
O=C(Nc1ccc2c(c1)OCO2)c1cc(-c2ccc(Cl)cc2)on1 | . | . | . | -1% | 9% | .
COc1ccccc1C(C)NC(=O)CCNC(=O)c1ccc(Cl)cc1 (stereo not given) | -1% | . | . | . | . | .
COC(=O)Cn1c(=O)c2cccn2c2ccc(F)cc21 | . | . | . | -2% | 9% | .
Cc1occc1C(=O)Nc1ccc2c(c1)CCC2 | 18µM* | 4µM* | 3.5µM* | 9.5µM* | 11µM* | 13µM*
O=C(COc1ccc2ccc(=O)oc2c1)Nc1ccc2c(c1)OCCO2 | 8% | 27% | 2% | 9.5µM* | 12% | 0%
N#Cc1nc(-c2ccccc2)oc1N1CCCCC1 | 7% | -1% | 13% | -19% | -18% | 10%
COc1cccc(C(=O)Nc2ccccc2C(=O)OCc2cc(=O)n3c(C)csc3n2)c1 | . | . | . | -5% | . | .
Cc1ccc(OCC(=O)Nc2cc(NC(=O)COc3ccc(C)c(C)c3)cc(C(=O)O)c2)cc1C | 10% | 1% | -7% | ? | . | .

Screening data deposited in PubChem BioAssay by National Center for Advancing Translational Sciences (NCATS).
